# NOMO-1 viab: STK33 inhibitor candidate reducing NOMO-1 cell viability | NOMO-1 AML viability, CellTiter-Glo luminescence, 72 h | inhibition, % (test concentration not listed) | hit rate 7.5% among 37,000; in the data active = inhibition above about 80%; inconclusive = no clear call, values can overlap the other calls
# MITF inhib: inhibitors of MITF; TRPM1 promoter luciferase, luminescence, 24 h; inhibition, % (no concentration beside the values); hit rate 0.28% among 37,000; AID 2240; in the data active = inhibition above about 85%; inconclusive = no clear call, values can overlap the other calls; inactive = below about 68%;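 also: human melanocyte line stably carrying TRPM1 promoter luciferase reporter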
# Shh pathway inh: Sonic Hedgehog pathway inhibition. Shh-LIGHT2 Gli-luciferase reporter, 30 h. inhibition, % (no concentration beside the values). hit rate 2.1% among 22,000. AID 2313;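 active = mean inhibition across valid replicates above about 65%, limit read from the data; inconclusive = mean under the limit, yet half or more replicates past it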;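 also: pathway switched on by Shh-conditioned medium diluted 1 in 25 in low serum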
# * hit, by the source's call; ? = inconclusive; nt = no result given. Sampled rows, rich in hits. Any-hit rate of the full collection: about 7.8%.
SMILES,NOMO-1 viab,MITF inhib,Shh pathway inh
C[C@@H]1CN([C@@H](C)CO)C(=O)c2cc(NC(=O)Cc3cn(C)c4ccccc34)ccc2O[C@@H]1CN(C)C(=O)Nc1cccc2ccccc12,125*,34,-1
CCc1cccc(C)c1NC(=O)CSc1nnc(-c2ccc(OC)cc2)o1,20,4,nt
C[C@@H]1CN([C@H](C)CO)C(=O)c2cc(NS(=O)(=O)c3cn(C)cn3)ccc2O[C@H]1CN(C)Cc1ccc(Oc2ccccc2)cc1,21,-8,nt
Cc1ccc(S(=O)(=O)N(C)C[C@@H]2Oc3ccc(NC(=O)Nc4ccc(C(F)(F)F)cc4)cc3C(=O)N([C@H](C)CO)C[C@H]2C)cc1,97*,12,-5
C[C@H]1CN([C@@H](C)CO)C(=O)Cc2cc(NC(=O)Cc3ccccc3)ccc2O[C@@H]1CN(C)Cc1ccc(Oc2ccccc2)cc1,75,9,16
C[C@H](CO)N1C[C@H](C)[C@H](CN(C)CC2CCCCC2)Oc2ccc(NS(=O)(=O)c3ccc(Cl)cc3)cc2C1=O,34,-7,nt
C[C@H](CO)N1C[C@H](C)[C@H](CN(C)C)Oc2c(NC(=O)Nc3ccc4c(c3)OCO4)cccc2C1=O,-12,-9,-16
C[C@H](CO)N1C[C@H](C)[C@H](CN(C)Cc2ccc(-c3ccccc3)cc2)Oc2c(NC(=O)c3ccncc3)cccc2C1=O,54,6,36
O=C(NCCCn1ccnc1)c1ccccc1I,-5,-19,nt
OC(CNC1CCCC1)Cn1c2ccc(Cl)cc2c2cc(Cl)ccc21 (configuration not stated),119*,31,nt
COc1ccc(NC(=O)Nc2cccc3c2O[C@H](CN(C)C(=O)Nc2ccc4c(c2)OCO4)[C@@H](C)CN([C@@H](C)CO)C3=O)cc1,0,-27,-17
COC(=O)c1ccc(NC(=O)CN(c2ccc(F)c(Cl)c2)S(C)(=O)=O)cc1,25,-8,nt
C[C@H](CO)N1C[C@H](C)[C@@H](CN(C)CC2CCCCC2)Oc2ccc(NC(=O)Nc3cccc4ccccc34)cc2C1=O,32,-1,7
C[C@@H]1CN([C@@H](C)CO)C(=O)c2cc(NC(=O)Cc3cn(C)c4ccccc34)ccc2O[C@H]1CN(C)Cc1ccc(Oc2ccccc2)cc1,56,15,-22
C/C(=C/CO)CC[C@@H]1[C@@](C)(O)CCC2C(C)(C)CCC[C@]21C (some centres not stated),101*,10,-37
C[C@H](CO)N1C[C@H](C)[C@H](CN(C)Cc2ccc3c(c2)OCO3)Oc2ccc(NC(=O)Nc3ccc(F)cc3)cc2CC1=O,63,5,1
Cc1csc2sc(-c3ccnc(SCC(=O)NCc4ccccc4)n3)c(C)c12,113*,-5,nt
COc1cc2nc(N3CCN(C(=O)c4ccco4)CC3)nc(N)c2cc1OC,95*,2,1
COc1ccc(CN(C)C[C@@H]2Oc3c(NC(=O)Nc4ccc5c(c4)OCO5)cccc3C(=O)N([C@@H](C)CO)C[C@H]2C)cc1,87*,15,-10
CC(C)NC(=O)Nc1ccc2c(c1)C(=O)N([C@H](C)CO)C[C@H](C)[C@@H](CN(C)C(=O)c1ccncc1)OCCCC[C@@H](C)O2,-1,4,30
C[C@@H]1CN([C@H](C)CO)C(=O)Cc2cc(NC(=O)CCCCCC(=O)Nc3ccccc3N)ccc2O[C@@H]1CN(C)C(=O)Nc1ccc(C(F)(F)F)cc1,4,-18,nt
Cc1ccc2oc(C(=O)Nc3sc4c(c3C(=O)NCc3ccco3)CCC4)c(C)c2c1,120*,-43,nt
Cc1ccc(S(=O)(=O)Nc2ccc3c(c2)CC(=O)N([C@@H](C)CO)C[C@H](C)[C@H](CN(C)Cc2ccc(C(F)(F)F)cc2)O3)cc1,112*,-4,29
CC(CC(N)=O)OC(=O)c1cc(Cl)cc(O)c1O (configuration not stated),88*,27,-10
C[C@H]1CN([C@@H](C)CO)C(=O)c2cccc(NC(=O)C3CCCCC3)c2O[C@@H]1CN(C)Cc1ccc(-c2ccccc2)cc1,25,-4,30
C[C@@H]1CCCCO[C@H](CN(C)C(=O)CCC(F)(F)F)[C@@H](C)CN([C@H](C)CO)C(=O)c2cc(N(C)C)ccc2O1,-10,-2,-8
